Test results: PubChem BioAssay (NCI)
The panel holds about 83,000 compounds, 20% with a hit somewhere; the sample as a whole holds those more often.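 Assay: single dose, 48 h. Readout: percent growth (0 = no net growth; negative = cell death). Active: <10.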 A number with no mark means an inactive call. Activity calls are given as the source filed them.

Columns and labels:
Assay in all cases: NCI-60 one-dose screen, 48 h (100 = growth as untreated, 0 = no growth, -100 = all killed)
Details in all cases: 10 µM unless noted
[1] = test system: NCI-H23 lung
[2] = test system: NCI-H226 lung
[3] = test system: NCI-H322M lung
[4] = test system: HOP-62 NSCLC
[5] = test system: NCI-H460 lung
[6] = test system: HOP-92 NSCLC
[7] = test system: NCI-H522 lung
[8] = test system: A549/ATCC NSCLC
[9] = test system: 786-0 renal
[10] = test system: COLO 205 colon
[11] = test system: DU-145 prostate
[12] = test system: K-562 leukemia
[13] = test system: MALME-3M melanoma
[14] = test system: MDA-MB-231 breast
[15] = test system: SF-268 CNS
[16] = test system: SF-295 CNS
[17] = test system: SF-539 CNS
[18] = test system: UACC-257 melanoma
[19] = test system: M14 melanoma

| Compound | growth [1] | growth [2] | growth [3] | growth [4] | growth [5] | growth [6] | growth [7] | growth [8] | growth [9] | growth [10] | growth [11] | growth [12] | growth [13] | growth [14] | growth [15] | growth [16] | growth [17] | growth [18] | growth [19] |
| --- | --- | --- | --- | --- | --- | --- | --- | --- | --- | --- | --- | --- | --- | --- | --- | --- | --- | --- | --- |
| CCNC(=O)c1[nH]cc(-c2ccc(OC)cc2)c1-c1cc(OC)c(OC)c(OC)c1 | 60.3% | 83% | 51.6% | 45% | 13.7% | 8.85% (active) | 17.6% | 51.1% | 47.5% | 32.5% | 69.3% | 12.1% | 35.4% | 74.5% | 58.8% | 30.3% | 29.1% | 81.3% | 51.4% |
| COc1cc(C2CC(c3cccc(Nc4ccncc4)c3)=NN2c2ccc(Cl)cc2)cc(OC)c1OC (centres undefined) | 79.9% | 84.3% | 65.1% | -44.4% (active) | -73.8% (active) | 25.1% | -46.1% (active) | 26.1% | 104% | -63.1% (active) | -17.5% (active) | -0.526% (active) | -85.2% (active) | 24.8% | 44.5% | -55.1% (active) | 68.3% | -6.07% (active) | 101% |
| CN(C)Cc1c(-c2ccccc2)[nH]c2ccccc12 | 88.7% | 106% | 114% | 80.3% | 99.5% | 96.4% | 82.5% | 80.3% | 90% | 107% | 113% | 107% | 128% | 102% | 92.1% | 92.7% | 106% | 99.3% | 82.6% |
| CC(=O)c1c[nH]c2ccc(-c3ccnc(Nc4ccc(NC(=O)c5cccc(F)c5)c(CN5CCOCC5)c4)n3)cc12 | -13.2% (active) | -0.697% (active) | -1.47% (active) | 1.97% (active) | -6.06% (active) | -22.8% (active) | 0.424% (active) | 8.56% (active) | 5.7% (active) | -17.8% (active) | 2.59% (active) | 4.68% (active) | -21.7% (active) | -37.5% (active) | -16.8% (active) | -17.2% (active) | -56% (active) | 4.48% (active) | -19.4% (active) |
| O=S(=O)(NCCNc1nccc(-c2c(-c3ccc(F)c(O)c3)nc3occn23)n1)c1ccccc1 | 55.1% | 92.1% | 72.7% | 76.9% | 29.7% | 43.7% | 55.2% | 45.8% | 88.5% | 40.6% | 57.1% | 33.6% | -0.538% (active) | 27.7% | 57% | 93.3% | 96% | 25% | 18.8% |
| COc1ccc(C(O)c2cc3c(N)c(C(=O)Nc4cccc(OC)c4)sc3nc2C)cc1 (centres undefined) | 30% | 45.9% | 38.8% | 26.5% | 1.65% (active) | 37% | -27.4% (active) | 9.44% (active) | 33.9% | -42.8% (active) | 6.75% (active) | 7.83% (active) | 52.3% | 12.1% | 27% | 3.76% (active) | -12% (active) | 49.7% | 11.8% |
| COc1cc(CNC(=O)CCCCC[P+](c2ccccc2)(c2ccccc2)c2ccccc2)c(OC)c2c1OCO2 | 66.9% | 88.3% | 96.8% | 90.1% | 78.6% | 23.5% | 52.9% | 87.8% | 96.3% | 45.8% | 81.1% | 20.8% | 55.5% | 72.8% | 66.9% | 87.2% | 73.1% | 21.2% | 76.2% |
| CCN(CC)CCCC(C)Nc1c2c(nc3ccc(OC)cc13)CCCC2 (centres undefined) | 87.7% | 97.3% | 90.6% | 87.6% | 92.7% | 84.2% | 112% | 108% | 90.2% | 100% | 111% | 79.9% | 118% | 79.8% | 86.2% | 78% | 89.8% | 112% | 100% |
| CC(C)(C)OC(=O)N1C/C(=C\c2ccoc2)C(=O)/C(=C/c2ccoc2)C1 | 99.1% | 98.3% | 87.7% | 93.9% | 107% | 100% | 78.8% | 102% | 93.8% | 109% | 109% | 29.3% | 92.6% | 109% | 89.5% | 103% | 106% | 95.9% | 94.2% |
| COc1ccc(CNC(=O)COc2ccc(/C=N/Nc3nc4ccccc4s3)cc2)cc1 | 33.9% | 18% | 30.2% | 39.3% | -12.6% (active) | -24.8% (active) | 31.1% | 26.5% | -6.47% (active) | 64% | -49.1% (active) | 34.8% | 24.1% | 10.2% | 19.9% | 47.4% | 21.1% | 53.8% | 54% |
| Clc1ccc(C2CC(c3cccc(Nc4ccncc4)c3)=NN2c2cc(Cl)cc(Cl)c2)cc1 (centres undefined) | 79.6% | 88.7% | 81.6% | 68.5% | -68% (active) | 71.3% | 89.1% | 47.6% | -88.5% (active) | -58% (active) | 48% | 1.88% (active) | 62.8% | 71.5% | 83.8% | 70.5% | 81.9% | 88.8% | -63.9% (active) |
| COc1ccc(NC(=O)c2sc3nc(C)c(C(=O)CCc4cccc(OC)c4)cc3c2N)cc1 | 81.1% | 89.7% | 40.1% | 70.8% | 1.32% (active) | 88.4% | 78.7% | 30.2% | 78.5% | 44.1% | 71.7% | 20% | 62.5% | 85.8% | 80.2% | 15.7% | 72% | 89% | 70.1% |
| COc1cc2nc(Cc3ccc(C)cc3)[nH]c(=O)c2cc1OC | 105% | 95.9% | 236% | 104% | 107% | 69.1% | 92.8% | 49.3% | 103% | 123% | 100% | 94.3% | 277% | 98.8% | 105% | 121% | 104% | 105% | 113% |
| Cn1c(COC(=O)NCCN2CCOCC2)nc2c(N3CCOCC3)nc(-c3ccccc3)nc21 | -48.2% (active) | -65% (active) | 69% | 23.2% | 1.27% (active) | -62.8% (active) | -44.6% (active) | 30.7% | -83.9% (active) | -45.7% (active) | -81.6% (active) | 0.451% (active) | -91.9% (active) | -88.9% (active) | -36.8% (active) | 57% | -98.7% (active) | -46.6% (active) | -75.9% (active) |
| c1ccc(Cn2nc3c(c2-c2ccccc2)-c2oncc2CC3)cc1 | 87.5% | 103% | 113% | 105% | 102% | 62.3% | 76% | 90.5% | 105% | 113% | 112% | 73.2% | 89% | 96.8% | 107% | 76.7% | 110% | 92.1% | 98.2% |
| COc1ccc(-c2nc(SC)nc(N3CCOCC3)c2C#N)cc1 | 98.6% | 95.4% | 102% | 88.5% | 109% | 71.2% | 84% | 95.2% | 76.8% | 99% | 106% | 97.5% | 102% | 92.2% | 92.4% | 98.8% | 86.5% | 112% | 111% |
